NS1 function inh = blocks influenza NS1 protein function; AID 2326; Potency, µM (doses to about 46.1 µM), for the others: at the top dose activity, positive = more growth; 0.4% of 270,000 active; calls by dose curve; note: potency is the fitted concentration of half-maximal effect; actives are rising curves; nearly all actives have a fitted effect of over 50% in size
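In this qHTS, NS1 from influenza A is expressed in budding yeast, where it slows growth. Cells are switched from glucose to 2% galactose medium (pH 6.0, -URA), treated with compound, and growth recovery is read at OD600.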
Cycloheximide cs = affects cycloheximide protein synthesis inhibition readout, counter-screen. cell reporter, cycloheximide protein synthesis inhibition counterscreen. max response, %. 12% of 300,000 active. AID 2314; in the data active = max response mostly above about 13%, no sharp cut-off; inactive = mostly below about 14%; note: read at 38.3 µM for the half of the compounds with a filed dose; 0% is about no effect
Pf growth 96h = P. falciparum growth inhibition at 96 hour, primary screen for plastid delayed-death inhibitors. P. falciparum luciferase reporter growth, 96 h. Potency, µM (doses to about 28.7 µM), for inactives: top-dose activity change, negative = inhibition, most hits filed as inhibitors. 6.9% of 320,000 active. AID 504834; note: potency is the fitted concentration of half-maximal effect; % is set by controls: 0 for no effect and ±100 for the full control effect
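Erythrocytes infected with luciferase-expressing P. falciparum were dispensed at 2% hematocrit and 0.05% parasitemia (final), then incubated with compounds 96 hours at 37 C in 5% CO2. Luminescence after detection reagent addition reported growth.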
SARS PLpro yeast = inhibitors of SARS-CoV papain-like protease in yeast. 0.19% of 330,000 active. AID 485353. Potency, µM (doses to about 32.9 µM), inactives show at the top dose activity, positive = growth rescue, usual class: activators. S. cerevisiae expressing SARS-CoV PLpro, growth rescue; calls by dose curve; note: potency is the fitted concentration of half-maximal effect; 0% is about no effect; nearly all actives have a fitted effect of over 55% in size
Pf growth 48h = inhibits P. falciparum growth in the first generation, 48 h; AID 504832; Potency, µM (top dose mostly 28.7 µM), inactives show at the highest dose activity change, negative = inhibition, usual class: inhibitors; 5.9% of 310,000 active; P. falciparum luciferase growth in erythrocytes, 48 h; note: potency is the fitted concentration of half-maximal effect; % is set by controls: 0 for no effect and ±100 for the full control effect
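Luminescence readout; reporter = integrated firefly luciferase in P. falciparum. RBC culture at 2% hematocrit, 0.1% parasitemia final, 37 C/5% CO2; decreased signal taken as growth inhibition.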
Shiga toxin inh = blocks Shiga toxin action in Vero cells | Vero cells, Shiga toxin protein synthesis inhibition reporter | inhibition, % at 38.7 µM | 9.2% of 290,000 active | AID 2315; in the data active = inhibition mostly above about 28%, no sharp cut-off; inactive = mostly below about 43%; note: 0% is about no effect
Active calls of the source: *. Compounds with a hit are over-represented: about 21% of the library has one in this group of screens. Unless noted, calls come from the whole dose curve; as a rule, active = well fitted inhibition curve with a large enough effect; inconclusive = small, poorly fitted or top-dose-only effect, or another doubt; inactive = no such curve, though single readings can be large or run the other way.

For COc1ccc(N2CCN(C(=O)c3ccc(NS(=O)(=O)c4cccc(F)c4)cc3)CC2)cc1 the results were NS1 function inh -34.1%, Cycloheximide cs 11.1*, Pf growth 96h inconclusive, SARS PLpro yeast -0.8%, Pf growth 48h -22.0% and Shiga toxin inh 12.5.
Cn1cc(CCC(=O)N2CCCC(C(=O)c3cccc4ccccc34)C2)cn1 (stereo not drawn) was read as NS1 function inh -6.9%, Cycloheximide cs 35.7*, Pf growth 96h -23.9%, SARS PLpro yeast 0.8%, Pf growth 48h inconclusive and Shiga toxin inh 20.8.
CN(Cc1nc(-c2ccccc2)no1)C(=O)c1ccc2c(c1)OCO2 was read as Pf growth 96h 4.7%, SARS PLpro yeast 2.0% and Pf growth 48h 0.6%.
Fc1cccc(NC(=S)N2CCc3ccccc32)c1 was read as NS1 function inh 12.3%, Cycloheximide cs 30.8, Pf growth 96h -10.1%, SARS PLpro yeast 0.6%, Pf growth 48h 28.4% and Shiga toxin inh 35.8.
For COc1cc(C2NC(=S)NC3=C2CCc2ccccc23)cc(OC)c1OC (stereo not drawn) the results were NS1 function inh 22.9%, Cycloheximide cs -1.2, Pf growth 96h inconclusive, SARS PLpro yeast 4.8%, Pf growth 48h inconclusive and Shiga toxin inh -16.7.
Screening COc1ccc2[nH]c3c(c2c1)CCN1C(=O)C(CC(=O)NCc2cccc(C(F)(F)F)c2)C[C@H](C(=O)N2CCCCC2)[C@@]31CCc1ccccc1 (stereo partly drawn) returned SARS PLpro yeast 27.1%.
`CC(=O)Nc1ccc(S(=O)(=O)Oc2ccc(/C=N/NC(=O)c3ccc(Cl)cc3)cc2)cc1` gave NS1 function inh -3.3%, Cycloheximide cs 1.9, Pf growth 96h inconclusive, SARS PLpro yeast 2.3%, Pf growth 48h 13.1µM* and Shiga toxin inh 15.4.
`CCOCCn1c(=NC(=O)c2ccc(S(=O)(=O)N3CCOCC3)cc2)sc2cc(S(N)(=O)=O)ccc21` gave NS1 function inh 1.4%, Cycloheximide cs -1.2, Pf growth 96h 6.57µM*, SARS PLpro yeast -4.1%, Pf growth 48h 14.7µM* and Shiga toxin inh -19.9.
CC1=C(CC[C@H](C)CO)O[C@@H]2C[C@@H]3[C@H]4CC[C@H]5C[C@@H](O)CC[C@]5(C)[C@@H]4CC(=O)[C@@]3(C)[C@@H]12 was read as NS1 function inh -10.5%.
Screening CCN1C(=O)[C@@H]2[C@@H](c3ccc(-c4ccc(OC)cc4)c(OC)c3)N3CCCC[C@@]3(C(=O)OC)[C@@H]2C1=O returned Pf growth 96h 4.15µM*, SARS PLpro yeast -4.9% and Pf growth 48h 2.94µM*.
For CCOc1ccccc1NC(=O)CN1CCC(NC(=O)Nc2ccccc2)CC1 the results were NS1 function inh -6.2%, Cycloheximide cs -4.7, Pf growth 96h -4.1%, SARS PLpro yeast 4.4%, Pf growth 48h inconclusive and Shiga toxin inh 2.0.
`COc1ccc(N/C=C\C(=O)c2ccc3ccccc3c2)cc1` gave NS1 function inh -4.1%, Cycloheximide cs 29.1*, Pf growth 96h -23.5%, SARS PLpro yeast 4.5%, Pf growth 48h 190.9% and Shiga toxin inh 24.1.
Screening O=C(Nc1ccc(-c2csc(-c3ccccc3)n2)cc1)c1ccccc1Cl returned NS1 function inh -12.1%, Cycloheximide cs 3.3, Pf growth 96h inconclusive, SARS PLpro yeast 1.9%, Pf growth 48h inconclusive and Shiga toxin inh 23.6.
COc1ccc(/C=N/NC(=O)c2cc(-c3ccccc3OC)nc3ccccc23)cc1COC(C)=O was read as NS1 function inh 16.4%, Cycloheximide cs -2.1, Pf growth 96h 1.85µM*, SARS PLpro yeast 5.5%, Pf growth 48h 11.7µM* and Shiga toxin inh -10.6.
CC(C)c1ccc(/C=N/NC(=O)c2nnn(-c3nonc3N)c2CN(C)C2CCCCC2)cc1 was read as NS1 function inh 1.3%, Cycloheximide cs -1.7, Pf growth 96h 2.7%, SARS PLpro yeast 1.5%, Pf growth 48h 1.7% and Shiga toxin inh -6.5.
Screening O=S(=O)(Nc1nc2c(s1)CCCC2)c1ccc(Br)cc1 returned NS1 function inh -1.9%, Cycloheximide cs 6.3, Pf growth 96h 15.3%, SARS PLpro yeast inconclusive, Pf growth 48h 17.0% and Shiga toxin inh -0.4.
CS/C(N)=C(C#N)/C(C#N)=C(\N)SC was read as Cycloheximide cs 5.7 and Shiga toxin inh 16.6.
For O=C(CCN1C(=O)C2CCCCC2C1=O)Nc1ccc(F)c(F)c1F (stereo not drawn) the results were NS1 function inh -0.1%, Cycloheximide cs -2.6, Pf growth 96h 91.9%, SARS PLpro yeast 2.7%, Pf growth 48h 50.2% and Shiga toxin inh 7.0.
For CCCCNC(=O)O[C@@H]1C[C@H]2CCC(=O)N3CC[C@@H](C1)[C@@H]23 the results were NS1 function inh -1.6%, Cycloheximide cs -3.5, Pf growth 96h -2.3%, SARS PLpro yeast -2.7%, Pf growth 48h 8.0% and Shiga toxin inh -6.5.
For CCCCNC(=O)Nc1ccc(C2SCCS2)cc1 the results were NS1 function inh -7.9%, Cycloheximide cs 47.0*, Pf growth 96h inconclusive, SARS PLpro yeast -1.0%, Pf growth 48h 24.3% and Shiga toxin inh 86.5*.
O=C(NCCC1=CCCCC1)C1CCN(C(=O)c2ccc(Cl)cc2)CC1 was read as NS1 function inh -18.3%, Cycloheximide cs 30.6*, Pf growth 96h -3.0%, SARS PLpro yeast 2.2%, Pf growth 48h -9.2% and Shiga toxin inh 66.5*.
O=C(Nc1ccc(Br)cc1F)c1ccc2nsnc2c1 was read as NS1 function inh -11.8%, Cycloheximide cs 32.7*, Pf growth 96h 25.5%, SARS PLpro yeast 17.2%, Pf growth 48h 134.4% and Shiga toxin inh 62.1*.
Cc1ccc(C(=O)c2ccccc2C(=O)OCC(=O)Nc2ccc(SC(F)F)cc2)cc1 was read as NS1 function inh inconclusive, Cycloheximide cs 15.6*, Pf growth 96h 5.4%, SARS PLpro yeast 3.7%, Pf growth 48h 11.9% and Shiga toxin inh 49.3.
O=C(C1CCCN(S(=O)(=O)c2cccnc2)C1)N1CCn2c1nc1ccccc12 (stereo not drawn) was read as NS1 function inh -16.9%, Cycloheximide cs 4.5, Pf growth 96h inconclusive, SARS PLpro yeast -1.4%, Pf growth 48h 15.7% and Shiga toxin inh -0.9.
For CCOc1cc(-c2cc(N)n[nH]2)cc(OCC)c1OCC the results were NS1 function inh inconclusive, Cycloheximide cs -2.9, Pf growth 96h 104.7%, SARS PLpro yeast 14.7%, Pf growth 48h 13.1µM* and Shiga toxin inh 0.4.
`O=C(O)c1ccc2c(c1)C(=O)N(c1cccc(C(=O)/C=C/c3ccccc3)c1)C2=O` gave NS1 function inh 2.4%, Cycloheximide cs 28.4*, Pf growth 96h inactive, SARS PLpro yeast -0.4%, Pf growth 48h 37.2% and Shiga toxin inh 52.5*.
Screening c1ccc(-c2noc(-c3ccco3)n2)nc1 returned NS1 function inh 12.8%, Cycloheximide cs 29.3*, SARS PLpro yeast 29.0%, Pf growth 48h 224.3% and Shiga toxin inh 35.8*.
`COc1ccccc1-n1c(SCC(=O)Nc2ccc3c(c2)OCO3)nc2c(c1=O)SCC2` gave NS1 function inh inconclusive, Cycloheximide cs 0.3, Pf growth 96h 0.7%, SARS PLpro yeast inconclusive, Pf growth 48h inconclusive and Shiga toxin inh 7.2.

Compound activity as filed in PubChem.
